PRMT1 inh: PRMT1 methyltransferase inhibitors, primary screen, biochemical, fluorescence polarization | recombinant PRMT1, activity-based probe fluorescence polarization | inhibition, % at 2.79 µM | 370,000 tested, 1.3% active;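 active = inhibition above about 21% made by adding two undisclosed values, limit read from the data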
PfGluPho inh: PfG6PD enzyme inhibitors, primary screen, biochemical, fluorescence intensity, uHTS; AID 504690, 2011; 350,000 tested, 0.78% active; inhibition, % at 20 µM; PfGluPho enzyme, NADPH resazurin-diaphorase fluorescence;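 active = inhibition reaching at least a set limit at 20 µM in the primary screen, cut at about 59% in these data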
PfM18AAP inh-1: PfM18AAP inhibitors, malaria aminopeptidase, primary screen, biochemical, QFRET, recombinant enzyme; AID 1822, 2009; inhibition, % at 7.35 µM; 290,000 tested, 1.2% active; H-Glu-NHMec fluorogenic cleavage; M18 aspartyl aminopeptidase (Plasmodium falciparum 3D7);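 active = inhibition above the campaign mean inhibition over all tested compounds plus 3 SD, cut at about 28% in these data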
MBD2 inh: inhibitors of MBD2 binding to methylated DNA, primary screen, biochemical, TR-FRET, DNA-binding domain, human | Methyl-CpG-binding domain protein 2 (Homo sapiens), Q9UBB5 | MBD2 binding to methylated oligonucleotide | inhibition, % at 4.4 µM | 370,000 tested, 0.31% active; in the data active = inhibition above about 13%
UHRF1 MBD2 ctr: UHRF1 methylated DNA binding inhibitors, primary screen, counter-screen for MBD2 inhibitor project, biochemical, TR-FRET, human UHRF1, single concentration; E3 ubiquitin-protein ligase UHRF1 (Homo sapiens), Q96T88; UHRF1 binding to methylated oligo; inhibition, % at 4.4 µM; 370,000 tested, 0.75% active; in the data active = inhibition above about 21%;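 also: UHRF1 SRA domain binding a hemimethylated CpG hairpin DNA probe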
PfM18AAP inh-2: PfM18AAP inhibitors, malaria aminopeptidase, confirmation, biochemical, QFRET, recombinant enzyme, triplicate. inhibition, % at 7.35 µM. H-Glu-NHMec fluorogenic cleavage. 2,400 tested, 28% active. shares compounds with PfM18AAP inh-1;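 active = mean inhibition over replicate wells above the hit cutoff set for the earlier primary screen, cut at about 29% in these data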
CTSL1 confirm: cathepsin L1 inhibitors, retest, confirmation, counter-screen for PFM18AAP inhibitor project, biochemical, QFRET, triplicate | shares compounds with PfM18AAP inh-1 | purified cathepsin L1, Z-Leu-Arg-MCA fluorescence | 2,400 tested, under 10 active | inhibition, % at 5.96 µM;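 active = average inhibition across replicates above the hit cutoff set in the earlier primary screen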
Large screens that a line does not name were inactive (follow-up assays come after a bar, where shown). Shown are actives, neighbours in structure and some others; about 3.3% of the full set was active somewhere.

Cc1ccc(S(=O)(=O)NNc2nnc(C)c(=O)[nH]2)cc1	PfM18AAP inh-1 74 | PfM18AAP inh-2 39 | CTSL1 confirm inactive
COCCCN1C(=O)C2C(C(=O)Nc3cc(C)cc(C)c3)C3C=CC2(O3)C1C(=O)NC1CCCCC1 (stereo not drawn)	none
O=C(NNc1cccc(Cl)n1)Nc1ccccc1	PfM18AAP inh-1 59 | PfM18AAP inh-2 43 | CTSL1 confirm inactive
O=C(O)c1cc(C(=O)O)cc(-c2ccc(/C=c3/sc4nc5ccccc5n4c3=O)o2)c1	none (no result: PRMT1 inh, MBD2 inh, UHRF1 MBD2 ctr)
Cc1onc(-c2c(F)cccc2Cl)c1C(=O)NCc1ccc2c(c1)OCO2	none
O=C(NC1(C(F)(F)F)Oc2ccccc2O1)N1CCCC1	PfM18AAP inh-1 75 | PfM18AAP inh-2 45 | CTSL1 confirm inactive
CCOc1ccc2c(c1)S/C(=C\c1cccs1)C(=O)N2	PfM18AAP inh-1 34 | PfM18AAP inh-2 inactive | CTSL1 confirm inactive
COc1ccc(OC)c(C2C3CN(C(C)C)CC=C3C(C#N)=C(N)C2(C#N)C#N)c1 (stereo not drawn)	none
S=c1[nH]nc(-c2ccco2)n1C1CCCCC1	none
Fc1cccc(NC(=S)NNc2ccccc2)c1	PfM18AAP inh-1 38 | PfM18AAP inh-2 inactive | CTSL1 confirm inactive
Cc1cc(=O)[nH]c(SCC(=O)Nc2ccc(F)c(F)c2)n1	none (no result: PfGluPho inh, PfM18AAP inh-1)
Cc1cc(C)c(C)c(S(=O)(=O)N2CCN(C(=O)C3CCC3)CC2)c1C	none (no result: PfM18AAP inh-1)
CCOC(=O)c1sc(N=NC2=C(O)CCCC2=O)c(C(=O)OCC)c1C	PfM18AAP inh-1 35 | PfM18AAP inh-2 inactive | CTSL1 confirm inactive
COc1ccc(NC(=O)NNC(=O)c2ccc3ccccc3c2O)cc1OC	PfM18AAP inh-1 39 | PfM18AAP inh-2 inactive | CTSL1 confirm inactive
CCc1nnc(N/N=C/c2c(Cl)cccc2Cl)n1N	PfM18AAP inh-1 56 | PfM18AAP inh-2 inactive | CTSL1 confirm inactive
CC1=C(C(=O)N(C)C)CC(CC(=O)NCc2cccs2)C(=O)N1Cc1ccccc1 (stereo not drawn)	none (no result: PfM18AAP inh-1)
Cc1cc(NC(=O)CSc2nnc(Cc3ccccc3)o2)no1	PfM18AAP inh-1 40 | PfM18AAP inh-2 inactive | CTSL1 confirm inactive
Cc1nn(-c2ccccc2)c2c1C(c1ccc([N+](=O)[O-])cc1)C(C#N)=C(N)O2 (stereo not drawn)	none | PfM18AAP inh-2 inactive | CTSL1 confirm inactive

Screening results from PubChem BioAssay.
